Experiment [1] relates to Plasmodium falciparum Sir2 (PF13_0152, Sir2A). Kind of experiment: pfSir2 binders on small-molecule microarrays, primary screen, biochemical, small-molecule microarray, 635 nm fluorescence (AID 1098).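 Note: score merges spot fluorescence intensity with its signal-to-noise ratio.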 As to conditions: small-molecule microarray binding, fluorescence 635 nm; higher = more signal.
Experiment [2] is described as follows: small-molecule microarray binders of probe aDKK1, primary screen, biochemical, biotinylated probe, 635/667 nm fluorescence (AID 1099).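 Note: score merges 667nm spot fluorescence with signal to noise across triplicate slides.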 Conditions: higher = more signal.
Experiment [3] is described as follows: small-molecule microarray binders of probe aCHRDL2, primary screen, biochemical, biotinylated probe, 635/667 nm fluorescence (AID 1100). Conditions: higher = more signal.
Experiment [4] can be described thus: splicing luciferase reporter signal modulators, primary screen, spliceosome inhibition project, cell-based, HEK293, splice +/- reporter (AID 1101).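 Note: HEK293 cells carrying a splicing-competent luciferase reporter gene; test concentration not given here.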 As to conditions: luminescence, 24 h, higher = more signal, called active from +8 up or from −8 down. Background: In a reporter assay the amount or activity of a reporter protein is the signal.
Experiment [5] has as its target Fibroblast growth factor 10 (Homo sapiens) (UniProt O15520). Kind of experiment: FGF10 binders on small-molecule microarrays, primary screen, biochemical, small-molecule microarray, 635 nm fluorescence (AID 1102). As to conditions: FGF10 binding, fluorescence 635 nm, higher = more signal.
Experiment [6] deals with glycogen synthase kinase-3 (GSK3A per assay name; protocol says GSK3B). Kind of experiment: GSK3 binders on small-molecule microarrays, primary screen, biochemical, small-molecule microarray, 635 nm fluorescence, GSK3A (AID 1103). Note: the record names both GSK3A and GSK3B. Conditions: small-molecule microarray binding, fluorescence 635 nm; higher = more signal.
The target in experiment [7] is Epidermal growth factor receptor (Homo sapiens) (UniProt P00533). Kind of experiment: EGFR binders on small-molecule microarrays, primary screen, biochemical, small-molecule microarray, 635 nm fluorescence (AID 1104).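 Note: score merges 667 nm emission intensity with spot signal to noise over triplicate slides.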 As to conditions: EGFR binding, higher = more signal.
The target of experiment [8] is Follistatin-related protein 3 (Homo sapiens) (UniProt O95633). Kind of experiment: FSTL3 binders on small-molecule microarrays, primary screen, biochemical, small-molecule microarray, 635 nm fluorescence (AID 1105).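 Note: score merges emission near 667 nm and signal to noise per printed spot across three slides.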 Conditions: FSTL3 binding, higher = more signal.
In experiment [9] the target is Dickkopf-related protein 1 (Homo sapiens) (UniProt O94907). In words: DKK1 binders on small-molecule microarrays, primary screen, biochemical, small-molecule microarray, 635 nm fluorescence scan (AID 1106).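 Note: score merges emission near 667 nm with signal to noise over three replicate slides.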 Conditions: DKK1 binding, higher = more signal.
Experiment [10] deals with Inhibin beta A chain (activin A). Kind of experiment: INHBA (activin A) binders on microarrays, primary screen, biochemical, small-molecule microarray, 635 nm fluorescence scan (AID 1107).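 Note: mouse activin A protein probed at 4.33 µg/mL on printed slides; score merges bound-protein fluorescence near 667 nm with spot signal-to-noise.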 Conditions: small-molecule microarray binding, higher = more signal.
Experiment [11] has as its system Human papillomavirus type 1a protein E7 (residues 44-93). Kind of experiment: HPV1a E7 fragment binders on microarrays, primary screen, biochemical, small-molecule microarray, residues 44-93, 635 nm fluorescence (AID 1108).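 Note: E7 fragment applied at 1 µg/mL in TBST for 1 h at 4 C; score combines spot fluorescence with its signal to noise ratio.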 Conditions: small-molecule microarray binding, fluorescence 635 nm; higher = more signal.
A short description of experiment [12]: modulators of HCV replicon luciferase signal, primary screen, HCV replication inhibitor project, Huh7 cells, luciferase reporter (AID 1109).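 Note: huh7 hepatoma cells harbouring a luciferase neomycin HCV replicon reporter; luciferase luminescence as measure of HCV replicon replication; test concentration not given here.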 Conditions: 48 h, higher = more signal. (In general: In antiviral work, replicon cells carry a viral genome segment that copies itself.)
The target of experiment [13] is Left-right determination factor 2 (Homo sapiens) (UniProt O00292). In words: LEFTY2 binders on small-molecule microarrays, primary screen, biochemical, small-molecule microarray, 635 nm fluorescence scan (AID 1110). Conditions: LEFTY2 binding, higher = more signal.
In experiment [14] the target is Calmodulin-1 (Homo sapiens) (UniProt P0DP23). Kind of experiment: CALM1 binders on microarrays, EGTA buffer, profiling panel, biochemical, small-molecule microarray, Cy5-labelled CALM1 (AID 1111).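 Note: labelled calmodulin applied in Tris saline Tween buffer holding calcium plus EGTA and DTT.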 Conditions: Cy5-CALM1 binding fluorescence, higher = more signal.
Experiment [15] shares this target. In words: calcium-bound CALM1 binders on microarrays, profiling panel, artefact control for SMM control-protein annotation, biochemical, small-molecule microarray, Cy5-labelled CALM1, plus calcium (AID 1112).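 Note: score merges spot fluorescence with signal to noise from triplicate slides.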 Conditions: Cy5-CALM1 binding fluorescence, higher = more signal.
The nature of experiment [16]: small-molecule microarray binders of probe aWnt5a, primary screen, biochemical, biotinylated probe, 635/667 nm fluorescence (AID 1113).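 Note: score merges 667 nm fluorescence intensity with signal-to-noise per printed feature.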 As to conditions: higher = more signal.
The nature of experiment [17]: small-molecule microarray binders of probe aShh, primary screen, biochemical, biotinylated probe, 635/667 nm fluorescence (AID 1114).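 Note: probe is biotin-labelled aShh protein from a stem cell growth factor screen; measures binding of labelled protein to compounds printed on the slide; score merges feature fluorescence at 667 nm with signal-to-noise.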 Conditions: higher = more signal.
A short description of experiment [18]: small-molecule microarray binders of probe aNog, primary screen, biochemical, biotinylated probe, 635/667 nm fluorescence (AID 1115).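 Note: probe is biotinylated aNog protein used at 0.15 µg/mL for 1 h at 4 C; z-score combines 667 nm fluorescence of each spot with its signal to noise.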 Conditions: higher = more signal.
For experiment [19], the target named is Torsin-1A-interacting protein 1 (Homo sapiens) (UniProt Q5JTV8). In words: LAP1 binders from COS7 cell lysate, primary screen, small-molecule microarray, 635/667 nm fluorescence (AID 1116). Conditions: COS7-hLAP1 lysate binding, 635 nm fluorescence, higher = more signal.
In experiment [20] the target is Alpha-bungarotoxin (Bungarus multicinctus) (UniProt P60615). Kind of experiment: alpha-bungarotoxin binders on microarray, profiling panel, artefact control for SMM control protein annotation, biochemical, small-molecule microarray, Alexa647 label, 635/667 nm fluorescence (AID 1117). Conditions: alpha-BTX-A647 binding fluorescence, higher = more signal.

Activity calls are given as the source filed them.

Follistatin-related protein 3 (Homo sapiens), sequence (O95633 whole entry, looked up): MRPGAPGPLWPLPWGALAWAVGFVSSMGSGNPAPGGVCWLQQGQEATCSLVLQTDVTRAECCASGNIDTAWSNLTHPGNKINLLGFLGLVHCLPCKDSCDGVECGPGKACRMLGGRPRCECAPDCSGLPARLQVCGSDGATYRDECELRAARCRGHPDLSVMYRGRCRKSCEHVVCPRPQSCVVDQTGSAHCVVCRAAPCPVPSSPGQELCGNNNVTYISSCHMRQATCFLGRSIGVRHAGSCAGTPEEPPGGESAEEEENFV
Alpha-bungarotoxin (Bungarus multicinctus), sequence (P60615 whole entry, looked up): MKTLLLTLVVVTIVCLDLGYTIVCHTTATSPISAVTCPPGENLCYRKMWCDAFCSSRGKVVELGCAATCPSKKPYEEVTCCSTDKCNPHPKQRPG
Torsin-1A-interacting protein 1 (Homo sapiens), sequence (Q5JTV8 whole entry, looked up): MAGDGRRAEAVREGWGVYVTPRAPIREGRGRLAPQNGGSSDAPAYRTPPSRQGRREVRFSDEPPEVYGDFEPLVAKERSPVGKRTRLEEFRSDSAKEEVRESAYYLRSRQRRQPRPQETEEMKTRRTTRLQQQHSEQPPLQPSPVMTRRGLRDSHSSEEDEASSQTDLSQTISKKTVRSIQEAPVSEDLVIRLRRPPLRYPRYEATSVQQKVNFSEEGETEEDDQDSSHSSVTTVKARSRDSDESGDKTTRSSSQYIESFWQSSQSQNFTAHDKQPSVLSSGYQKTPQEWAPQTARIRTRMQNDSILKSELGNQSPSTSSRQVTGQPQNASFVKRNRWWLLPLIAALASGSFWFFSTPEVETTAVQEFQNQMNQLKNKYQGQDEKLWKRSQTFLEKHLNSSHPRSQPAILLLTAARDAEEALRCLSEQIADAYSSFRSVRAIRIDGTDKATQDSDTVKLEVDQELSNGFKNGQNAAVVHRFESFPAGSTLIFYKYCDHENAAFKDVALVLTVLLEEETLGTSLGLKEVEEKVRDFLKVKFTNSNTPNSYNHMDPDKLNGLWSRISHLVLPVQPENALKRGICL
Epidermal growth factor receptor (Homo sapiens), sequence (P00533 whole entry, looked up): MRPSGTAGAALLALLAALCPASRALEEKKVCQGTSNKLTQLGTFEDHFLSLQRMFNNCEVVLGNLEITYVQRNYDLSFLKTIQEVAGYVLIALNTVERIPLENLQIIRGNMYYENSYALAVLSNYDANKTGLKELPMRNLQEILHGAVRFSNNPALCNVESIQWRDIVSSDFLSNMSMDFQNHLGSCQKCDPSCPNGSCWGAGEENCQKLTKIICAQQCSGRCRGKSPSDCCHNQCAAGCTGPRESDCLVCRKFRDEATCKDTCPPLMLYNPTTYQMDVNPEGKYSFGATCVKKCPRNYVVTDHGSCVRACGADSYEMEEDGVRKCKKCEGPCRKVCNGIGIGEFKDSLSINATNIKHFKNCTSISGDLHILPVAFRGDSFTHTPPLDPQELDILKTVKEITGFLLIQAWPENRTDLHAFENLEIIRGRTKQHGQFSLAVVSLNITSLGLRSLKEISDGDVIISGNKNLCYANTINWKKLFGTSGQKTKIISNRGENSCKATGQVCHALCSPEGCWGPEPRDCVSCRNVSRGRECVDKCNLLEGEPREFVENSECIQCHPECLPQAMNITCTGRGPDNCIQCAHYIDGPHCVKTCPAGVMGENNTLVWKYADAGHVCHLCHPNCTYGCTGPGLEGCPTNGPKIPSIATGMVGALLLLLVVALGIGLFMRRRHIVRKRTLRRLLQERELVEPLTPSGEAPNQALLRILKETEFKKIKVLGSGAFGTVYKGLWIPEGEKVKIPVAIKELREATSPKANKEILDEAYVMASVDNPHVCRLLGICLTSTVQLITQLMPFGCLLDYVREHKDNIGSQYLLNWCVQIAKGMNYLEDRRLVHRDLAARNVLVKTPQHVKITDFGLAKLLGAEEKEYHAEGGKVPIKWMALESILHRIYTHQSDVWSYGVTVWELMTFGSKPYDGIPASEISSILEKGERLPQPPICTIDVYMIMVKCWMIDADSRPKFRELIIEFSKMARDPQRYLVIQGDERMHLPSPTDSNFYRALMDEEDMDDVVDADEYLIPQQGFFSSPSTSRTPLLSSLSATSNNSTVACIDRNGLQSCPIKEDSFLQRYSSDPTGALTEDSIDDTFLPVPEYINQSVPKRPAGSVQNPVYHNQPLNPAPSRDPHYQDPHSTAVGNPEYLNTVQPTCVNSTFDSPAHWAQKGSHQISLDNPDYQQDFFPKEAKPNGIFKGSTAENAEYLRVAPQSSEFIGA
Fibroblast growth factor 10 (Homo sapiens), sequence (O15520 whole entry, looked up): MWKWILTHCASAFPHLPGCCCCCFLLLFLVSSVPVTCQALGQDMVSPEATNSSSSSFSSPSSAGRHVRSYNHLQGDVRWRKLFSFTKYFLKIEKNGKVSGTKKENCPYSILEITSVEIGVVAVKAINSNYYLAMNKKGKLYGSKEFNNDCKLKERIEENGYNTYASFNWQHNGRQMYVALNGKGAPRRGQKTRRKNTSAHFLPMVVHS
Left-right determination factor 2 (Homo sapiens), sequence (O00292 whole entry, looked up): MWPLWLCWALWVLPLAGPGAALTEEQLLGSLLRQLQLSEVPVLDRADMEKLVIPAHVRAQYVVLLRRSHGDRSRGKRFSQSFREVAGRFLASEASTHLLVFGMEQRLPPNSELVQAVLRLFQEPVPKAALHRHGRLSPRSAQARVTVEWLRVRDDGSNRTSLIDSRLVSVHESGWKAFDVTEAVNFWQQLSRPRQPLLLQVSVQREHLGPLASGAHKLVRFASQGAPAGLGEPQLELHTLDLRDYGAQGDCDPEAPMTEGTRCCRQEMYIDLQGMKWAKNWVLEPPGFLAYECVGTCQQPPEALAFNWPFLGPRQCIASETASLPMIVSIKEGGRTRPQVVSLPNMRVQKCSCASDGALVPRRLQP
Dickkopf-related protein 1 (Homo sapiens), sequence (O94907 whole entry, looked up): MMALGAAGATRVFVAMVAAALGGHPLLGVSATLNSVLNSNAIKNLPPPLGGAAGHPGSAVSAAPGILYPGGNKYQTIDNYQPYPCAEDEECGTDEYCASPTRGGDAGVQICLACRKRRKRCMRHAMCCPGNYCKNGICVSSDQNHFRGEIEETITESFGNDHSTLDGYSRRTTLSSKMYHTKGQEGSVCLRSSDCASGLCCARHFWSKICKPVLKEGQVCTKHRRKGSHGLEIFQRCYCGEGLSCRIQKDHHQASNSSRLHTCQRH

Turning to `O=C(O)[C@@]1(CCS(=O)(=O)c2ccccc2)N=C(c2ccc(OCCCO)cc2)O[C@H]1c1ccccc1`, the composite z-score in [1] was 0.729; in experiment [2] it was 0.737; in [3] it was 0.905; in [5], -0.678; in experiment [6] it was -0.123; in [7], -0.264. Besides, the composite z-score in experiment [8] was 0.215; in experiment [9] it was -1.05; in experiment [10] it was 0.658; in experiment [11], 1.32; in experiment [13], -0.665; in experiment [14] it was 2.47. For the same compound, the composite z-score in [15] is 0.967; in experiment [16] it was -0.0084; in experiment [17] it was 0.0639; in experiment [18], 1.1; in [19], 1.08; in experiment [20] it was 0.524. For the same compound, the z-score in [4] was -0.123 (inactive); in [12], -0.124.

In the case of `C=C(/C(=C/C[C@H](OC(C)=O)c1ccc(OCCO)cc1)c1cc(C(=O)OC)ccc1OC)C(C)C`, the composite z-score is 1.53 in experiment [1]; 0.0971 in [2]; -0.188 in experiment [3]; 1.12 in [5]; 0.451 in [6]; -0.296 in [7]. The composite z-score in experiment [8] was 0.647; in [9] it was 0.196; in experiment [10] it was 0.326; in [11], 1.16; in [13], 0.323; in experiment [14], 1.17. Moreover, the composite z-score was 0.116 in [15]; -0.0721 in experiment [16]; -0.2 in [17]; 0.775 in experiment [18]; 1.2 in experiment [19]; 0.179 in [20]. In addition, the z-score was -0.045 (inactive) in experiment [4] and -1.19 in experiment [12].

Consider `C=CCN(Cc1ccccc1)C(=O)C(c1cccs1)N(C(=O)/C=C\C(=O)O)c1ccc(CCOCCO)cc1` (stereo not given), for which the composite z-score was 1.33 in experiment [1]; -0.291 in experiment [2]; 0.486 in experiment [3]; -2.15 in experiment [5]; -1.28 in [6]; -1.43 in experiment [7]. Besides, the composite z-score was -1.27 in experiment [8]; -2.18 in [9]; -0.753 in [10]; -0.774 in experiment [11]; -2.57 in experiment [13]; -0.722 in experiment [14]. Besides, the composite z-score in [15] was 0.665; in experiment [16] it was -0.191; in experiment [17] it was -0.138; in experiment [18] it was -0.242; in experiment [19], -0.678; in experiment [20], -1.84. The z-score was -1.2 (inactive) in [4] and 0.386 in experiment [12].

Take `COC(=O)[C@@]1(Cc2ccccc2)[C@H]2c3cc(C(=O)N4CCCC4)n(Cc4ccc(O)c(OC)c4)c3C[C@H]2CN1C(=O)c1ccccc1`: the composite z-score was 0.117 in experiment [1]; 0.611 in experiment [2]; 1.08 in [3]; 0.253 in experiment [5]; 0.632 in [6]; -0.527 in experiment [7]. In addition, the composite z-score in [8] is 0.202; in experiment [9], -0.817; in [10] it was 0.939; in experiment [11], 1.35; in experiment [13], -0.943; in [14], 0.556. Further, the composite z-score was 0.0466 in [15]; 0.288 in experiment [16]; 1.14 in experiment [17]; 1.11 in experiment [18]; 0.53 in experiment [19]; -0.142 in experiment [20]. Besides, the z-score in experiment [4] was -2.95 (inactive); in [12], -1.7.

For the compound `COCCCNC(=O)[C@@]1(CCS(=O)(=O)c2ccccc2)N=C(c2ccc(OCCCO)cc2)O[C@H]1c1ccccc1N=[N+]=[N-]`, the composite z-score is 1.41 in experiment [1]; 0.879 in experiment [2]; 0.942 in experiment [3]; 1.49 in experiment [5]; 0.79 in [6]; -0.0333 in experiment [7]. For the same compound, the composite z-score came to 1.25 in [8]; 0.267 in [9]; 0.796 in experiment [10]; 1.48 in experiment [11]; 0.169 in [13]; 1.55 in [14]. For the same compound, the composite z-score in [15] was found to be 0.001; in experiment [16], 0.127; in experiment [17], 0.204; in [18], 1.36; in experiment [19] it was 2.24; in experiment [20] it was 1.67. Further, the z-score in [4] was -0.0182 (inactive); in [12], -1.6.

Consider `CCCCCCc1nc(-c2ccc(-c3ccc(Cl)c(Cl)c3)o2)c(C)c2c1[Si](C(C)C)(C(C)C)OC2`, for which the composite z-score was -0.0921 in experiment [1]; -0.233 in experiment [2]; -0.102 in experiment [3]; -0.57 in [5]; -0.555 in experiment [6]; -0.648 in experiment [7]. Further, the composite z-score in [8] was -0.374; in experiment [9], -0.446; in experiment [10] it was 0.375; in [11], -0.121; in experiment [13] it was -0.127; in experiment [14], 0.18. In addition, the composite z-score in [15] was 0.45; in experiment [16], -0.124; in [17], -0.123; in experiment [18], -0.124; in experiment [19] it was -0.196; in [20] it was 0.354. Besides, the z-score in experiment [4] was -1.62 (inactive); in experiment [12], -1.46.

The values above are taken from PubChem BioAssay.
